# In the supplement of paper PMC8728848:
# The full list was thinned out, with the strongest signals kept by preference.
# B1: Gal 7 (Homo sapiens) (protein)
# chain: MSNVPHKSSLPEGIRPGTVLRIRGLVPPNASRFHVNLLCGEEGGSDAALHFNPRLDTSEVVFNSKEGGSWGREESGPGVPFGRGQPFEVLIIASDDGFKAVVGDAQYHHFRHRLPLARVRLVEVGGDVQLDSVRIF
# Experiments:
# Test in all cases: glycan array binding signal (z-score within array); higher = stronger binding
# Conditions in all cases: glycan notation: IUPAC condensed, linker removed; mutation: R74S
# [1] = biological target: Gal(b1-4)GlcNAc(b1-3)Gal(b1-4)GlcNAc(b1-3)Gal(b1-4)GlcNAc(b1-3)Gal(b1-4)GlcNAc(b1-2)Man(a1-3)[Gal(b1-4)GlcNAc(b1-3)Gal(b1-4)GlcNAc(b1-3)Gal(b1-4)GlcNAc(b1-3)Gal(b1-4)GlcNAc(b1-2)Man(a1-6)]Man(b1-4)GlcNAc(b1-4)[Fuc(a1-6)]GlcNAc
# Summary of the method: (§1)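 Columns mapping to the same glycan were averaged after glycan names were converted to IUPAC-condensed notation. The data come from 3228 arrays in the Consortium for Functional Glycomics database, limited to those with an available protein sequence. Binding is reported as a within-array Z-score averaged across arrays of one protein sequence and across linkers.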
# [2] = biological target: Gal(b1-4)GlcNAc(b1-3)Gal(b1-4)GlcNAc(b1-3)Gal(b1-4)GlcNAc(b1-3)Gal(b1-4)GlcNAc(b1-2)[Gal(b1-4)GlcNAc(b1-3)Gal(b1-4)GlcNAc(b1-3)Gal(b1-4)GlcNAc(b1-3)Gal(b1-4)GlcNAc(b1-6)]Man(a1-6)[Gal(b1-4)GlcNAc(b1-3)Gal(b1-4)GlcNAc(b1-3)Gal(b1-4)GlcNAc(b1-3)Gal(b1-4)GlcNAc(b1-2)Man(a1-3)]Man(b1-4)GlcNAc(b1-4)[Fuc(a1-6)]GlcNAc
# Summary of the method: as §1
# [3] = biological target: Gal(b1-4)GlcNAc(b1-3)Gal(b1-4)GlcNAc(b1-3)Gal(b1-4)GlcNAc(b1-3)Gal(b1-4)GlcNAc(b1-3)Gal(b1-4)GlcNAc(b1-2)Man(a1-3)[Gal(b1-4)GlcNAc(b1-3)Gal(b1-4)GlcNAc(b1-3)Gal(b1-4)GlcNAc(b1-3)Gal(b1-4)GlcNAc(b1-3)Gal(b1-4)GlcNAc(b1-2)Man(a1-6)]Man(b1-4)GlcNAc(b1-4)GlcNAc
# Summary of the method: as §1
# [4] = biological target: Gal(b1-4)GlcNAc(b1-3)Gal(b1-4)GlcNAc(b1-3)Gal(b1-4)GlcNAc(b1-3)Gal(b1-4)GlcNAc(b1-3)Gal(b1-4)GlcNAc(b1-2)Man(a1-3)[Gal(b1-4)GlcNAc(b1-3)Gal(b1-4)GlcNAc(b1-3)Gal(b1-4)GlcNAc(b1-3)Gal(b1-4)GlcNAc(b1-3)Gal(b1-4)GlcNAc(b1-2)Man(a1-6)]Man(b1-4)GlcNAc(b1-4)[Fuc(a1-6)]GlcNAc
# Summary of the method: as §1
# [5] = biological target: Gal(b1-4)GlcNAc(b1-3)Gal(b1-4)GlcNAc(b1-3)Gal(b1-4)GlcNAc(b1-3)Gal(b1-4)GlcNAc(b1-3)Gal(b1-4)GlcNAc(b1-2)[Gal(b1-4)GlcNAc(b1-3)Gal(b1-4)GlcNAc(b1-3)Gal(b1-4)GlcNAc(b1-3)Gal(b1-4)GlcNAc(b1-3)Gal(b1-4)GlcNAc(b1-6)]Man(a1-6)[Gal(b1-4)GlcNAc(b1-3)Gal(b1-4)GlcNAc(b1-3)Gal(b1-4)GlcNAc(b1-3)Gal(b1-4)GlcNAc(b1-3)Gal(b1-4)GlcNAc(b1-2)Man(a1-3)]Man(b1-4)GlcNAc(b1-4)[Fuc(a1-6)]GlcNAc
# Summary of the method: as §1
# [6] = biological target: GalNAc(b1-3)Gal(a1-4)Gal(b1-4)GlcNAc(b1-3)Gal(b1-4)Glc
# Summary of the method: as §1
# [7] = biological target: GalNAc(b1-3)Gal(a1-6)Gal(b1-4)Glc
# Summary of the method: as §1
# [8] = biological target: GalNAc(b1-4)GlcNAc(b1-3)GalNAc(b1-4)GlcNAc
# Summary of the method: as §1
# GlcNAc(b1-3)Fuc = biological target: GlcNAc(b1-3)Fuc
# Summary of the method: as §1
# [9] = biological target: GlcNAc(b1-3)Gal(b1-4)GlcNAc(b1-3)Gal(b1-4)GlcNAc(b1-3)Gal(b1-4)GlcNAc(b1-2)Man(a1-3)[GlcNAc(b1-3)Gal(b1-4)GlcNAc(b1-3)Gal(b1-4)GlcNAc(b1-3)Gal(b1-4)GlcNAc(b1-2)Man(a1-6)]Man(b1-4)GlcNAc(b1-4)[Fuc(a1-6)]GlcNAc
# Summary of the method: as §1
# [10] = biological target: GlcNAc(b1-3)Gal(b1-4)GlcNAc(b1-3)Gal(b1-4)GlcNAc(b1-3)Gal(b1-4)GlcNAc(b1-3)Gal(b1-4)GlcNAc(b1-2)Man(a1-3)[GlcNAc(b1-3)Gal(b1-4)GlcNAc(b1-3)Gal(b1-4)GlcNAc(b1-3)Gal(b1-4)GlcNAc(b1-3)Gal(b1-4)GlcNAc(b1-2)Man(a1-6)]Man(b1-4)GlcNAc(b1-4)[Fuc(a1-6)]GlcNAc
# Summary of the method: as §1
# [11] = biological target: GlcNAc(b1-3)[GlcNAc(b1-6)]Gal(b1-4)GlcNAc
# Summary of the method: as §1
# GlcNAc(b1-4)GlcNAc = biological target: GlcNAc(b1-4)GlcNAc
# Summary of the method: as §1
# [12] = biological target: GlcNAc(b1-4)GlcNAc(b1-4)GlcNAc(b1-4)GlcNAc(b1-4)GlcNAc
# Summary of the method: as §1
# [13] = biological target: Man(a1-2)Man(a1-6)[Man(a1-3)]Man(a1-6)[Man(a1-2)Man(a1-2)Man(a1-3)]Man
# Summary of the method: as §1
# [14] = biological target: Neu5Ac(a2-3)Gal(b1-3)GalNAc(b1-4)[Neu5Ac(a2-3)]Gal(b1-4)Glc
# Summary of the method: as §1
# [15] = biological target: Neu5Ac(a2-3)Gal(b1-3)GlcNAc(b1-3)GalNAc
# Summary of the method: as §1
# [16] = biological target: Neu5Ac(a2-3)Gal(b1-3)[GlcNAc(b1-6)]GalNAc
# Summary of the method: as §1
# [17] = biological target: Neu5Ac(a2-3)Gal(b1-4)GlcNAc
# Summary of the method: as §1
# [18] = biological target: Neu5Ac(a2-3)Gal(b1-4)GlcNAc(b1-2)Man
# Summary of the method: as §1
# [19] = biological target: Neu5Ac(a2-3)Gal(b1-4)GlcNAc(b1-2)Man(a1-3)[GlcNAc(b1-4)][Neu5Ac(a2-3)Gal(b1-4)GlcNAc(b1-2)Man(a1-6)]Man(b1-4)GlcNAc(b1-4)GlcNAc
# Summary of the method: as §1
# [20] = biological target: Neu5Ac(a2-6)Gal(b1-4)GlcNAc(b1-2)Man(a1-3)[Man(a1-6)]Man(b1-4)GlcNAc(b1-4)GlcNAc
# Summary of the method: as §1
# [21] = biological target: Neu5Ac(a2-6)Gal(b1-4)GlcNAc(b1-2)[Neu5Ac(a2-6)Gal(b1-4)GlcNAc(b1-4)]Man(a1-3)[GlcNAc(b1-4)][Neu5Ac(a2-6)Gal(b1-4)GlcNAc(b1-2)[Neu5Ac(a2-6)Gal(b1-4)GlcNAc(b1-6)]Man(a1-6)]Man(b1-4)GlcNAc(b1-4)GlcNAc
# Summary of the method: as §1
# [22] = biological target: Neu5Gc(a2-3)Gal(b1-4)GlcNAc(b1-3)Gal(b1-4)GlcNAc(b1-2)Man(a1-3)[Neu5Gc(a2-3)Gal(b1-4)GlcNAc(b1-3)Gal(b1-4)GlcNAc(b1-2)Man(a1-6)]Man(b1-4)GlcNAc(b1-4)GlcNAc
# Summary of the method: as §1
# [23] = biological target: Neu5Gc(a2-3)Gal(b1-4)[Fuc(a1-3)]GlcNAc
# Summary of the method: as §1
binder,measurement,setting,value
B1,glycan array binding signal (z-score),[1],4.17
same,glycan array binding signal (z-score),[2],4.03
same,glycan array binding signal (z-score),[3],7.44
same,glycan array binding signal (z-score),[4],4.13
same,glycan array binding signal (z-score),[5],4.35
same,glycan array binding signal (z-score),[6],-0.451
same,glycan array binding signal (z-score),[7],-0.396
same,glycan array binding signal (z-score),[8],0.573
same,glycan array binding signal (z-score),GlcNAc(b1-3)Fuc,0.85
same,glycan array binding signal (z-score),[9],4.14
same,glycan array binding signal (z-score),[10],2.87
same,glycan array binding signal (z-score),[11],-0.632
same,glycan array binding signal (z-score),GlcNAc(b1-4)GlcNAc,-0.382
same,glycan array binding signal (z-score),[12],-0.329
same,glycan array binding signal (z-score),[13],-0.26
same,glycan array binding signal (z-score),[14],-0.265
same,glycan array binding signal (z-score),[15],-0.585
same,glycan array binding signal (z-score),[16],-0.436
same,glycan array binding signal (z-score),[17],-0.58
same,glycan array binding signal (z-score),[18],0.603
same,glycan array binding signal (z-score),[19],-0.325
same,glycan array binding signal (z-score),[20],-0.264
same,glycan array binding signal (z-score),[21],-0.265
same,glycan array binding signal (z-score),[22],1.39
same,glycan array binding signal (z-score),[23],-0.084
